Source: PubChem BioAssay
BH1578 lux ind: inducers of Vibrio cholerae quorum light production without autoinducers; activation, % at 18.7 µM; AID 588436; V. cholerae BH1578 lux reporter, luminescence, 6 h; hit rate 0.16% among 350,000; in the data active = activation mostly above about 9.7%, no sharp cut-off
Mtb UGM inh: blocks M. tuberculosis UGM enzyme. P9WIQ1. AID 504406. purified UGM, fluorescence polarization probe displacement. hit rate 0.06% among 320,000. inhibition, % at 10 µM; in the data active = inhibition above about 10%, passing the limit was not always enough
FBA Mtb inh: Mtb fructose-bisphosphate aldolase inhibition; purified M. tuberculosis FBA, fluorescence read-out; inhibition, % at 1 µM; hit rate 2.3% among 360,000; AID 588726; in the data active = inhibition above about 27%;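 also: 0% = vehicle and 100% = reference inhibitor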
Target sequence (P9WQA3 whole entry, looked up): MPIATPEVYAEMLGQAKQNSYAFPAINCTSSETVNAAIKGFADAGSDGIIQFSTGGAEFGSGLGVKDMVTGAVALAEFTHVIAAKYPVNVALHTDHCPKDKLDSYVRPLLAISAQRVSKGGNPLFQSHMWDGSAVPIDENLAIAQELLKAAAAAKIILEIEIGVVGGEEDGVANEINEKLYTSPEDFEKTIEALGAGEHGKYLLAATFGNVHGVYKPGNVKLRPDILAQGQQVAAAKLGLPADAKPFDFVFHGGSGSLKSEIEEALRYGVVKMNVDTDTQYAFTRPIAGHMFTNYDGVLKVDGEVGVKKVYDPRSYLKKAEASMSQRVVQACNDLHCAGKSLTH
RecA splice inh: blocks M. tuberculosis RecA intein splicing. hit rate 0.75% among 290,000. inhibition, % (concentration not given with the values). cell-free RecA intein splicing, fluorescence; in the data active = inhibition above about 30%;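 also: 0% = vehicle wells and 100% = reference inhibitor control wells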
Rv3671c protease: inhibits the M. tuberculosis serine protease Rv3671c; P9WHR9; hit rate 0.048% among 320,000; inhibition, % at 5.96 µM; in the data active = inhibition above about 38%;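 also: extracellular domain of Rv3671c used as enzyme; 0% = enzyme with DMSO and 100% = no enzyme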
GDH-TPI counter: counter-screen for M. tuberculosis FBA inhibitors: GDH-TPI coupled enzymes; GDH-TPI coupled enzyme counterscreen, NADH absorbance; inhibition, % at 4.8 µM; hit rate 1.2% among 360,000; AID 588335; in the data active = inhibition above about 30%;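 also: 0% = DMSO wells and 100% = wells lacking the enzyme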
An asterisk follows results filed as active; i = inactive; . = no result given; + = active, no number. Rows were chosen to be rich in hits. Some 4.1% of all compounds tested hit in one or more screens of this group.

SMILES	BH1578 lux ind	Mtb UGM inh	FBA Mtb inh	RecA splice inh	Rv3671c protease	GDH-TPI counter
COCCNC(=O)C(c1ccc(F)cc1)N(C(=O)CCC(=O)Nc1ccccn1)C1CCCCC1 (centres undefined)	0	4	-1	1	-5	-4
COCC1CCN(C(=O)c2cc(COc3cccc4cnccc34)on2)CC1	i	1	20	-3	4	8
CC(=O)N1CCN(S(=O)(=O)c2cccc(C(=O)NNC(=O)Cn3nc(C)cc3C)c2)CC1	i	10*	3	.	6	13
NNC(=O)/C(=C\c1ccco1)NC(=O)c1ccco1	0	0	-1	-1	-10	35*
Cc1ccc(C(=O)N/C(=C/c2ccc(-c3cccc([N+](=O)[O-])c3)o2)C(=O)NC(C)C)cc1	0	2	-3	-1	2	49*
CC(OC(=O)c1ccco1)C(=O)NCc1ccc2c(c1)OCO2 (centres undefined)	i	-1	2	-1	-4	-7
CSc1nnc(-c2cccn(Cc3ccccc3)c2=O)o1	0	-4	131*	1	-6	4
COc1cc(C2c3[nH]c4ccccc4c3CC3COC(=O)N32)cc(OC)c1O (centres undefined)	i	.	1	.	.	4
Cc1cc[n+](-c2[nH]c(=O)sc2/C=N/N=C(\[O-])c2ccncc2)cc1C	-3	-1	-4	-4	11	35*
CCCCCCN=C(C)c1ccccc1O	i	-1	3	2	1	-2
CC1(C)CC(=O)C=C(NCC(=O)O)C1	-5	0	1	-3	2	4
CC(=O)c1cccc(NC(=O)/C(=C\c2ccco2)NC(=O)c2cccs2)c1	i	2	-11	4	4	32*
COc1c2ccccc2nc2ccccc12	i	0	143*	-185	3	11
Cc1ccsc1/C=N/Nc1nc(Cl)c(Cl)cc1Cl	-3	0	1	-2	-1	15
COc1cccc(NC(=O)N2CCCC2C(=O)Nc2ccc3c(c2)OCO3)c1 (centres undefined)	i	1	3	.	1	5
COc1cc(=O)n(C)c2ccccc12	21*	-1	-2	-2	-4	12
Nc1[nH]c(=O)[nH]c(=O)c1N=Cc1ccccc1	-1	.	43*	.	.	7
COc1ccc(-c2cc(=O)c3cc(O)ccc3o2)cc1	-1	-1	1	-3	-6	29
Cc1ccnc2nc(C(=O)OCC(=O)Nc3ccc4c(c3)OCCO4)nn12	-1	-1	1	.	2	4
Cc1cccc2sc(=S)[nH]c12	.	.	1	.	.	.
O=S(=O)(Nc1nc2ccccc2nc1NCC1CCCO1)c1ccccc1 (centres undefined)	0	1	7	1	7	41*
O=C(Nc1ccc2c(c1)CCC2)c1ccc(F)cc1	0	0	117*	3	-5	6
COc1ccc(-n2nnc3c(SC(C(C)=O)C(=O)N(C)C)ncnc32)cc1 (centres undefined)	i	-2	-2	25	-1	32*
CN(C)/C=C1\N=C(c2cccnc2Oc2ccc(Cl)cc2)OC1=O	i	-3	1	-4	-1	32*
CCN(CC)CCCNc1cc(C(F)(F)F)c(C#N)c2nc3ccccc3n12	i	2	14	i	0	-4
SMILES	BH1578 lux ind	Mtb UGM inh	FBA Mtb inh	RecA splice inh	Rv3671c protease	GDH-TPI counter
Cc1ccc(S(=O)(=O)Nc2nc(C)c(C)s2)cc1	i	4	3	0	-8	-7
Clc1cccc(-c2cccc3nccn23)c1	i	.	+	.	.	16
COc1ccc(S(=O)(=O)N/N=C(/C)c2ccncc2)cc1OC	0	4	0	1	.	1
COCCNc1cc(C)nc2c(-c3ccccc3OC)c(C)nn12	0	1	6	1	2	14
CC(NC(=O)CN1C(=O)NC(c2ccccc2)(c2ccccc2)C1=O)c1cccs1 (centres undefined)	-4	-3	3	.	15	0
COC(=O)N/N=C/c1ccc(-c2ccc(Cl)cc2Cl)o1	-1	-2	4	0	-14	34*
CC(=O)Nc1ccc2ccccc2c1	i	4	-1	-2	-5	9
COc1ccccc1/C=C/C=N/n1c(-c2n[nH]c3c2CCC3)n[nH]c1=S	-1	-3	6	.	-5	33*
COc1ccc(Nc2ncnc3sc(C)cc23)c(OC)c1	-1	5	1	-2	-1	-1
COc1ccc(CNC(=O)COc2cc3c(c4oc(=O)cc(C)c24)CCC(C)(C)O3)c(OC)c1	0	.	34*	.	.	12
C=CCn1cc(C(=O)c2cc(Br)ccc2O)cc(C#N)c1=O	1	-4	1	4	-3	31*
